# Reference: PubChem BioAssay AID1159580 (chemical genetic matrix, 2015)
# Out of some 5,500 compounds screened, about 2,000 (36%) were called active. Another 18% or so got no clear call; they are omitted. Some of the results follow. Unmarked numbers belong to inactive results. Rule as the data show it: active = normalized growth mostly below about 0.91 (no sharp cut-off); inconclusive = no clear call, values can overlap the other calls; inactive = mostly above about 0.92.
# Experiment: chemical genetic growth profiling, strain panel (AID 1159580);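 also: tested at 20 µM; growth read once vehicle control cultures reached saturation at 30 °C; 1 = growth at the plate median or of vehicle wells; lower values mean less growth of the strain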
# Details: growth OD
smiles,measurement,setting,value
CC[C@@]1(O)C[C@H](O[C@H]2C[C@H](N(C)C)[C@H](O)[C@H](C)O2)c2c(cc3c(c2O)C(=O)c2c(O)cccc2C3=O)[C@H]1C(=O)OC,normalized growth,"S. cerevisiae deletion strains, locus YKL068W, stronger effect = lower value",0.965
same,normalized growth,"S. cerevisiae deletion strains, locus YKL085W, strain MDH1 (second series), stronger effect = lower value",0.914 (active)
same,normalized growth,"S. cerevisiae deletion strains, locus YKL085W, strain MDH1, stronger effect = lower value",0.914 (active)
same,normalized growth,"S. cerevisiae deletion strains, locus YKL160W, strain elf1, stronger effect = lower value",0.873 (active)
same,normalized growth,"S. cerevisiae deletion strains, locus YKL190W, strain CNB1, stronger effect = lower value",0.876 (active)
same,normalized growth,"S. cerevisiae deletion strains, locus YKR001C, strain vps1, stronger effect = lower value",0.639 (active)
same,normalized growth,"S. cerevisiae deletion strains, locus YKR026C, strain gcn3, stronger effect = lower value",0.945
same,normalized growth,"S. cerevisiae deletion strains, locus YKR091W, strain srl3, stronger effect = lower value",0.945
same,normalized growth,"S. cerevisiae deletion strains, locus YLL001W, strain dnm1, stronger effect = lower value",0.869 (active)
same,normalized growth,"S. cerevisiae deletion strains, locus YLL026W, stronger effect = lower value",0.908 (active)
same,normalized growth,"S. cerevisiae deletion strains, locus YLL041C, strain sdh2, stronger effect = lower value",0.944
same,normalized growth,"S. cerevisiae deletion strains, locus YLR027C, strain aat2, stronger effect = lower value",0.877 (active)
same,normalized growth,"S. cerevisiae deletion strains, locus YLR039C, strain RIC1, stronger effect = lower value",0.491 (active)
same,normalized growth,"S. cerevisiae deletion strains, locus YLR058C, strain SHM2, stronger effect = lower value",0.89 (active)
same,normalized growth,"S. cerevisiae deletion strains, locus YLR102C, strain apc9, stronger effect = lower value",0.901 (active)
same,normalized growth,"S. cerevisiae deletion strains, locus YLR113W, strain HOG1, stronger effect = lower value",1.02
same,normalized growth,"S. cerevisiae deletion strains, locus YLR221C, strain rsa3, stronger effect = lower value",0.855 (active)
same,normalized growth,"S. cerevisiae deletion strains, locus YLR258W, strain gsy2, stronger effect = lower value",0.929
same,normalized growth,"S. cerevisiae deletion strains, locus YLR262C, strain YPT6 (second series), stronger effect = lower value",0.649 (active)
same,normalized growth,"S. cerevisiae deletion strains, locus YLR262C, strain YPT6, stronger effect = lower value",0.462 (active)
same,normalized growth,"S. cerevisiae deletion strains, locus YLR268W, strain sec22, stronger effect = lower value",0.691 (active)
same,normalized growth,"S. cerevisiae deletion strains, locus YLR320W, strain mms22, stronger effect = lower value",0.245 (active)
same,normalized growth,"S. cerevisiae deletion strains, locus YLR330W, strain CHS5, stronger effect = lower value",0.873 (active)
same,normalized growth,"S. cerevisiae deletion strains, locus YLR342W, strain FKS1 (second series), stronger effect = lower value",0.769 (active)
same,normalized growth,"S. cerevisiae deletion strains, locus YLR342W, strain FKS1, stronger effect = lower value",0.862 (active)
same,normalized growth,"S. cerevisiae deletion strains, locus YLR357W, strain rsc2, stronger effect = lower value",0.939
same,normalized growth,"S. cerevisiae deletion strains, locus YLR370C, strain arc18, stronger effect = lower value",0.899 (active)
same,normalized growth,"S. cerevisiae deletion strains, locus YLR371W, strain rom2, stronger effect = lower value",0.846 (active)
same,normalized growth,"S. cerevisiae deletion strains, locus YLR384C, strain iki3, stronger effect = lower value",0.93
same,normalized growth,"S. cerevisiae deletion strains, locus YLR418C, strain cdc73, stronger effect = lower value",0.69 (active)
same,normalized growth,"S. cerevisiae deletion strains, locus YML016C, strain PPZ1, stronger effect = lower value",0.929
same,normalized growth,"S. cerevisiae deletion strains, locus YML032C, strain rad52, stronger effect = lower value",0.241 (active)
same,normalized growth,"S. cerevisiae deletion strains, locus YML120C, strain ndi1, stronger effect = lower value",0.912 (active)
same,normalized growth,"S. cerevisiae deletion strains, locus YML124C, strain tub3, stronger effect = lower value",0.9 (active)
same,normalized growth,"S. cerevisiae deletion strains, locus YMR058W, strain fet3, stronger effect = lower value",0.818 (active)
same,normalized growth,"S. cerevisiae deletion strains, locus YMR078C, strain ctf18, stronger effect = lower value",0.724 (active)
same,normalized growth,"S. cerevisiae deletion strains, locus YMR125W, strain sto1, stronger effect = lower value",1.05
same,normalized growth,"S. cerevisiae deletion strains, locus YMR129W, stronger effect = lower value",0.921 (active)
same,normalized growth,"S. cerevisiae deletion strains, locus YMR205C, strain PFK2, stronger effect = lower value",0.779 (active)
same,normalized growth,"S. cerevisiae deletion strains, locus YMR223W, strain ubp8, stronger effect = lower value",0.838 (active)
same,normalized growth,"S. cerevisiae deletion strains, locus YMR231W, strain pep5, stronger effect = lower value",0.918 (active)
same,normalized growth,"S. cerevisiae deletion strains, locus YMR263W, strain SAP30, stronger effect = lower value",0.92
same,normalized growth,"S. cerevisiae deletion strains, locus YMR307W, strain GAS1, stronger effect = lower value",0.601
same,normalized growth,"S. cerevisiae deletion strains, locus YNL067W, strain RPL9B, stronger effect = lower value",0.824 (active)
same,normalized growth,"S. cerevisiae deletion strains, locus YNL071W, strain lat1, stronger effect = lower value",0.815 (active)
same,normalized growth,"S. cerevisiae deletion strains, locus YNL153C, strain GIM3, stronger effect = lower value",0.94
same,normalized growth,"S. cerevisiae deletion strains, locus YNL183C, strain NPR1, stronger effect = lower value",0.926
same,normalized growth,"S. cerevisiae deletion strains, locus YNL209W, strain ssb2, stronger effect = lower value",0.871 (active)
same,normalized growth,"S. cerevisiae deletion strains, locus YNL233W, strain BNI4, stronger effect = lower value",0.861 (active)
same,normalized growth,"S. cerevisiae deletion strains, locus YNL248C, strain rpa49, stronger effect = lower value",0.309 (active)
same,normalized growth,"S. cerevisiae deletion strains, locus YNL250W, strain rad50, stronger effect = lower value",0.559 (active)
same,normalized growth,"S. cerevisiae deletion strains, locus YNL271C, strain bni1, stronger effect = lower value",0.916 (active)
same,normalized growth,"S. cerevisiae deletion strains, locus YNL298W, strain CLA4, stronger effect = lower value",0.898 (active)
same,normalized growth,"S. cerevisiae deletion strains, locus YNL307C, strain MCK1, stronger effect = lower value",0.864 (active)
same,normalized growth,"S. cerevisiae deletion strains, locus YNL322C, strain KRE1 (second series), stronger effect = lower value",0.922
same,normalized growth,"S. cerevisiae deletion strains, locus YNL322C, strain KRE1, stronger effect = lower value",0.893 (active)
same,normalized growth,"S. cerevisiae deletion strains, locus YNR049C, strain mso1, stronger effect = lower value",0.946
same,normalized growth,"S. cerevisiae deletion strains, locus YNR052C, strain pop2, stronger effect = lower value",0.65 (active)
same,normalized growth,"S. cerevisiae deletion strains, locus YOL006C, strain TOP1, stronger effect = lower value",0.198 (active)
same,normalized growth,"S. cerevisiae deletion strains, locus YOL012C, strain htz1",0.351
same,normalized growth,"S. cerevisiae deletion strains, locus YOL147C, strain pex11, stronger effect = lower value",0.837 (active)
same,normalized growth,"S. cerevisiae deletion strains, locus YOR001W, strain rrp6, stronger effect = lower value",0.934
same,normalized growth,"S. cerevisiae deletion strains, locus YOR061W, strain CKA2, stronger effect = lower value",0.89
same,normalized growth,"S. cerevisiae deletion strains, locus YOR069W, strain VPS5, stronger effect = lower value",0.895 (active)
same,normalized growth,"S. cerevisiae deletion strains, locus YOR070C, strain gyp1, stronger effect = lower value",0.898 (active)
same,normalized growth,"S. cerevisiae deletion strains, locus YOR080W, strain dia2, stronger effect = lower value",0.97
same,normalized growth,"S. cerevisiae deletion strains, locus YOR083W, strain WHI5, stronger effect = lower value",0.81 (active)
same,normalized growth,"S. cerevisiae deletion strains, locus YOR106W, strain vam3, stronger effect = lower value",0.672 (active)
same,normalized growth,"S. cerevisiae deletion strains, locus YOR136W, strain idh2, stronger effect = lower value",0.894 (active)
same,normalized growth,"S. cerevisiae deletion strains, locus YOR144C, strain elg1, stronger effect = lower value",0.857 (active)
same,normalized growth,"S. cerevisiae deletion strains, locus YOR184W, strain ser1, stronger effect = lower value",0.591 (active)
same,normalized growth,"S. cerevisiae deletion strains, locus YOR231W, strain MKK1, stronger effect = lower value",0.994
same,normalized growth,"S. cerevisiae deletion strains, locus YOR265W, strain rbl2, stronger effect = lower value",0.917 (active)
same,normalized growth,"S. cerevisiae deletion strains, locus YOR270C, strain vph1, stronger effect = lower value",0.39 (active)
same,normalized growth,"S. cerevisiae deletion strains, locus YOR290C, strain snf2, stronger effect = lower value",0.932
same,normalized growth,"S. cerevisiae deletion strains, locus YOR316C, strain cot1, stronger effect = lower value",0.915 (active)
same,normalized growth,"S. cerevisiae deletion strains, locus YPL051W, strain arl3, stronger effect = lower value",0.785 (active)
same,normalized growth,"S. cerevisiae deletion strains, locus YPL055C, strain LGE1, stronger effect = lower value",0.744 (active)
same,normalized growth,"S. cerevisiae deletion strains, locus YPL078C, strain atp4, stronger effect = lower value",0.961
same,normalized growth,"S. cerevisiae deletion strains, locus YPL106C, strain sse1, stronger effect = lower value",1.04
same,normalized growth,"S. cerevisiae deletion strains, locus YPL240C, strain hsp82, stronger effect = lower value",0.92 (active)
same,normalized growth,"S. cerevisiae deletion strains, locus YPL241C, strain CIN2, stronger effect = lower value",0.929 (active)
same,normalized growth,"S. cerevisiae deletion strains, locus YPL256C, strain CLN2, stronger effect = lower value",0.963
same,normalized growth,"S. cerevisiae deletion strains, locus YPR119W, strain clb2, stronger effect = lower value",0.901 (active)
same,normalized growth,"S. cerevisiae deletion strains, locus YPR141C, strain kar3, stronger effect = lower value",0.935
same,normalized growth,"S. cerevisiae deletion strains, locus YPR163C, strain tif3, stronger effect = lower value",0.783 (active)
same,normalized growth,"S. cerevisiae deletion strains, locus YPR167C, strain met16, stronger effect = lower value",0.882 (active)
same,normalized growth,"S. cerevisiae deletion strains, strain wtn01, stronger effect = lower value",0.759 (active)
same,normalized growth,"S. cerevisiae strains, strain wild type, stronger effect = lower value",0.841 (active)
